Data on 18 molecules can be found in PubChem BioAssay (NCI).

Compounds without any hit were thinned out: in the full panel of roughly 83,000, 20% have a hit.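 A percent growth of 40 corresponds to 60% growth inhibition; 0 means no net growth; -100 means all cells died. Active threshold: below 10.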 Unmarked numbers belong to inactive results. Active and inactive are the calls of the source.

Some test systems named below: HCT-15 colon; HT29 colon; SNB-75 CNS; SNB-19 CNS; U251 CNS; PC-3 prostate; SK-MEL-5 melanoma; LOX IMVI melanoma; SK-MEL-28 melanoma; UACC-62 melanoma.
What all share (assay): NCI-60 one-dose screen, 48 h (100 = growth as untreated, 0 = no growth, -100 = all killed)
Conditions in all cases: 10 µM unless noted

As to `COc1cc2ncnc(Nc3ccc(OCc4cccc(F)c4)c(Cl)c3)c2cc1NC(=O)C1CCCC1`, the growth in the test on HCT-15 colon was 80.2%; in the test on HT29 colon, 82.3%; with SNB-75 CNS, 69.2%; in the test on SNB-19 CNS it was 83.3%; in the test with U251 CNS it was 91.8%; with PC-3 prostate, 63.3%. For the same molecule, the growth with SK-MEL-5 melanoma is 95%; with LOX IMVI melanoma it was 87.5%; in the test with SK-MEL-28 melanoma, 90.1%.

In the case of `O=c1[nH]c2c3ccncc3cc(-c3cccc(Cl)c3)c2c2cnccc12`, the growth with HCT-15 colon was 43.3%; in the test with HT29 colon, 28.1%; with SNB-75 CNS, -21.8% (active); in the test on SNB-19 CNS, 75.7%; in the test with U251 CNS, 13.4%; in the test with PC-3 prostate, 42.2%. Also, the growth was 46.3% in the test on SK-MEL-5 melanoma, 19.9% with LOX IMVI melanoma and 25% in the test on SK-MEL-28 melanoma.

For the molecule `CCCCC[C@H]1CC=C2C(=O)C(Cl)=C[C@@H]2CC=CCCCC(=O)O[C@@H](CCCCC)CC=C2C(=O)C(Cl)=C[C@@H]2CC=CCCCC(=O)O[C@@H](CCCCC)CC=C2C(=O)C(Cl)=C[C@@H]2CC=CCCCC(=O)O1`, the growth is 71.6% [8 µM] in the test on HCT-15 colon; 44.4% [8 µM] with HT29 colon; 106% [8 µM] in the test with SNB-75 CNS; 61.3% [8 µM] in the test on SNB-19 CNS; 35.2% [8 µM] with U251 CNS; 70.2% [8 µM] in the test on PC-3 prostate. The growth was 62.2% [8 µM] in the test on SK-MEL-5 melanoma, 14.5% [8 µM] in the test on LOX IMVI melanoma and 52% [8 µM] in the test on SK-MEL-28 melanoma.

With `Cc1cccc(C)c1NC(=O)CSC(=S)N1CCN(CCOCCO)CC1`, the growth was 105% in the test on HCT-15 colon; 93.6% in the test with HT29 colon; 96.7% with SNB-75 CNS; 99% in the test with SNB-19 CNS; 104% in the test on U251 CNS; 99.7% in the test on PC-3 prostate. The growth is 110% in the test on SK-MEL-5 melanoma, 96% in the test on LOX IMVI melanoma and 105% in the test on SK-MEL-28 melanoma.

On to `CCNCCCn1c2c(c3ccc([N+](=O)[O-])cc3c1=O)C(=O)c1cc(OC)cnc1-2`, for which the growth is -12% (active) with HCT-15 colon; -11% (active) in the test on HT29 colon; -23.8% (active) in the test on SNB-75 CNS; 10.6% in the test with SNB-19 CNS; -73.3% (active) with U251 CNS; 1.89% (active) in the test with PC-3 prostate. For the same molecule, the growth was -97.3% (active) in the test on SK-MEL-5 melanoma, -91% (active) in the test on LOX IMVI melanoma and -31.5% (active) with SK-MEL-28 melanoma.

As for `CCN(CC)c1ccc(/C=C/c2cc(C)c3ccccc3n2)cc1`, the growth with HCT-15 colon is 29.8%; in the test with HT29 colon it was 8.05% (active); in the test on SNB-75 CNS, 42.7%; with SNB-19 CNS, 59.7%; in the test on U251 CNS, 43%; with PC-3 prostate, 65%. Also, the growth with UACC-62 melanoma is 38.4%; with LOX IMVI melanoma, 52.2%; in the test on SK-MEL-28 melanoma it was 55.1%.

For the molecule `Nc1nc(Br)nc2c1ncn2C1CC(O)C(CO)O1` (configuration not stated), the growth was 59.1% in the test on HCT-15 colon; 66.3% in the test on HT29 colon; 77.4% in the test with SNB-75 CNS; 48.6% in the test with SNB-19 CNS; 68.7% in the test on U251 CNS; 70.1% in the test with PC-3 prostate. Moreover, the growth with SK-MEL-5 melanoma was 51.2%; with LOX IMVI melanoma, 82.4%; with SK-MEL-28 melanoma, 95.8%.

For `Cn1cc(-c2csc(-c3cn(CCN)c4ccc(F)cc34)n2)c2cccnc21`, the growth was 55.9% with HCT-15 colon; 74.7% in the test on HT29 colon; 75.7% in the test on SNB-75 CNS; 77.7% with SNB-19 CNS; 81.4% in the test on U251 CNS; 61.3% in the test with PC-3 prostate. Moreover, the growth in the test on SK-MEL-5 melanoma is 57%; in the test on LOX IMVI melanoma, 60.4%; in the test on SK-MEL-28 melanoma it was 98.2%.

In the case of `COc1ccc2c(c1)c(-c1nc(-c3cn(C)c4ncccc34)cs1)cn2CCN`, the growth is 58.5% in the test with HCT-15 colon; 74.5% in the test with HT29 colon; 78.2% in the test with SNB-75 CNS; 80.7% in the test with SNB-19 CNS; 84.8% with U251 CNS; 70.2% in the test on PC-3 prostate. For the same molecule, the growth in the test with SK-MEL-5 melanoma is 60.3%; with LOX IMVI melanoma it was 68.1%; in the test with SK-MEL-28 melanoma, 99%.

As to `CC(=O)Nc1cc(F)cc(C(F)(F)F)c1Cl`, the growth in the test on HCT-15 colon was 102%; with HT29 colon, 101%; in the test on SNB-75 CNS, 83.2%; with SNB-19 CNS, 106%; in the test with U251 CNS, 105%; with PC-3 prostate it was 95.7%. In addition, the growth in the test with UACC-62 melanoma was 102%; in the test with LOX IMVI melanoma, 92.1%; in the test on SK-MEL-28 melanoma, 101%.

For the molecule `Fc1ccc(Nc2ccc3c(OCCCN4CCOCC4)cccc3n2)cc1F`, the growth in the test on HCT-15 colon was 34%; in the test on HT29 colon, 6.29% (active); in the test with SNB-75 CNS it was 66.6%; in the test on SNB-19 CNS, 90.5%; in the test with U251 CNS, 64.2%; in the test on PC-3 prostate, 80.5%. Besides, the values for the growth in the test on UACC-62 melanoma, in the test on LOX IMVI melanoma and in the test on SK-MEL-28 melanoma were 62.4%, 6.82% (active) and 80.4%, respectively.

On to `COc1cc(/C=C/c2cc(/C=C/c3ccc(O)c(OC)c3)n(-c3ccccc3)c(=O)n2)ccc1O`, for which the growth in the test on HCT-15 colon is 80.8%; with HT29 colon, -13% (active); with SNB-75 CNS it was 56.9%; in the test with SNB-19 CNS, 76.2%; in the test with U251 CNS it was 56.1%; with PC-3 prostate it was 70.4%. The growth with UACC-62 melanoma is 69.9%; with LOX IMVI melanoma, 61%; in the test on SK-MEL-28 melanoma, 78.8%.

Take `COc1ccc(C(=O)/C=C/c2cc(-c3cc(OC)c(OC)c(OC)c3)n[nH]2)cc1OC`: the growth in the test on HCT-15 colon was -16.4% (active); with HT29 colon it was -71% (active); in the test on SNB-75 CNS, 33.2%; in the test on SNB-19 CNS, 35.2%; in the test on U251 CNS, -85.5% (active); with PC-3 prostate, 20.3%. Moreover, the growth is 34.1% in the test with UACC-62 melanoma, -96.3% (active) in the test on LOX IMVI melanoma and -60.6% (active) in the test with SK-MEL-28 melanoma.

Turning to `Cc1ccnc2c(OCc3ccccc3)cccc12`, the growth is 90.3% with HCT-15 colon; 99.4% with HT29 colon; 95.4% with SNB-75 CNS; 100% in the test on SNB-19 CNS; 92.7% in the test on U251 CNS; 96.8% in the test with PC-3 prostate. For the same molecule, the growth with UACC-62 melanoma is 85.8%; in the test on LOX IMVI melanoma, 87.4%; in the test on SK-MEL-28 melanoma, 95.6%.

`CC(C)C[C@@H](NC(=O)[C@@H](Cc1ccccc1)NC(=O)c1cnccn1)B1O[C@H]2[C@H](O)[C@@H](C(=O)NCCCC[C@@H]3NC(=O)[C@@H](Cc4ccccc4)NC(=O)[C@H](CC(=O)O)NC(=O)CNC(=O)[C@H](CCCN=C(N)N)NC3=O)O[C@@H](CN)[C@H]2O1`: the growth was -54% (active) in the test on HCT-15 colon; -73.4% (active) with HT29 colon; -65.4% (active) with SNB-75 CNS; -10.1% (active) with SNB-19 CNS; -58.6% (active) in the test on U251 CNS; -34.3% (active) in the test with PC-3 prostate. For the same molecule, the growth was -36.7% (active) in the test on UACC-62 melanoma, -86.1% (active) in the test on LOX IMVI melanoma and -30.1% (active) in the test on SK-MEL-28 melanoma.

For the molecule `CCCCN1CCCCn2c1nc1c2c(=O)n(C)c(=O)n1C`, the growth with HCT-15 colon is 108%; with HT29 colon, 102%; in the test with SNB-75 CNS, 94.1%; in the test with SNB-19 CNS, 104%; with U251 CNS, 95%; in the test with PC-3 prostate, 108%. Besides, the growth in the test with UACC-62 melanoma was 101%; with LOX IMVI melanoma it was 99%; in the test on SK-MEL-28 melanoma it was 117%.

As to `CCCNc1nc(N(C)O)nc(N(C)O)n1`, the growth was 26.5% in the test with HCT-15 colon; 40.7% in the test with HT29 colon; 77.3% in the test on SNB-75 CNS; 38.3% in the test on SNB-19 CNS; 27.8% in the test on U251 CNS; 51.9% with PC-3 prostate. Besides, the growth was 31.5% in the test on UACC-62 melanoma, 22.9% in the test with LOX IMVI melanoma and 41.4% with SK-MEL-28 melanoma.

Consider `O=C1c2cc3c(cc2-c2c1c1ccc(F)cc1c(=O)n2CCCN1CCOCC1)OCO3`, for which the growth was 72.5% in the test on HCT-15 colon; 42% with HT29 colon; 53.9% in the test on SNB-75 CNS; 39.1% in the test with SNB-19 CNS; 14.2% in the test with U251 CNS; 60% in the test on PC-3 prostate. Moreover, the values for the growth with UACC-62 melanoma, in the test on LOX IMVI melanoma and in the test with SK-MEL-28 melanoma were 13.3%, 8.74% (active) and 80.1%, respectively.
